# Results: publication PMC4336329 (PLoS ONE, 2015)
# The whole screen tested about 310,000 compounds, of which about 14,000 (4.5%) showed an effect of 50% or more. Effects have a minus sign here. The full list was thinned out, with strong results kept by preference.
# Molecular target: human ether-à-go-go-related gene (hERG) potassium channel (human, UniProt Q12809)
# Experiment: primary screen, population patch clamp on CHO cells stably expressing hERG; higher = less effect of the substance
# 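Further: peak tail current of the secondary pulse compared with the same well before compound.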
# Chain of human ether-à-go-go-related gene (hERG) potassium channel (Q12809 whole entry, looked up): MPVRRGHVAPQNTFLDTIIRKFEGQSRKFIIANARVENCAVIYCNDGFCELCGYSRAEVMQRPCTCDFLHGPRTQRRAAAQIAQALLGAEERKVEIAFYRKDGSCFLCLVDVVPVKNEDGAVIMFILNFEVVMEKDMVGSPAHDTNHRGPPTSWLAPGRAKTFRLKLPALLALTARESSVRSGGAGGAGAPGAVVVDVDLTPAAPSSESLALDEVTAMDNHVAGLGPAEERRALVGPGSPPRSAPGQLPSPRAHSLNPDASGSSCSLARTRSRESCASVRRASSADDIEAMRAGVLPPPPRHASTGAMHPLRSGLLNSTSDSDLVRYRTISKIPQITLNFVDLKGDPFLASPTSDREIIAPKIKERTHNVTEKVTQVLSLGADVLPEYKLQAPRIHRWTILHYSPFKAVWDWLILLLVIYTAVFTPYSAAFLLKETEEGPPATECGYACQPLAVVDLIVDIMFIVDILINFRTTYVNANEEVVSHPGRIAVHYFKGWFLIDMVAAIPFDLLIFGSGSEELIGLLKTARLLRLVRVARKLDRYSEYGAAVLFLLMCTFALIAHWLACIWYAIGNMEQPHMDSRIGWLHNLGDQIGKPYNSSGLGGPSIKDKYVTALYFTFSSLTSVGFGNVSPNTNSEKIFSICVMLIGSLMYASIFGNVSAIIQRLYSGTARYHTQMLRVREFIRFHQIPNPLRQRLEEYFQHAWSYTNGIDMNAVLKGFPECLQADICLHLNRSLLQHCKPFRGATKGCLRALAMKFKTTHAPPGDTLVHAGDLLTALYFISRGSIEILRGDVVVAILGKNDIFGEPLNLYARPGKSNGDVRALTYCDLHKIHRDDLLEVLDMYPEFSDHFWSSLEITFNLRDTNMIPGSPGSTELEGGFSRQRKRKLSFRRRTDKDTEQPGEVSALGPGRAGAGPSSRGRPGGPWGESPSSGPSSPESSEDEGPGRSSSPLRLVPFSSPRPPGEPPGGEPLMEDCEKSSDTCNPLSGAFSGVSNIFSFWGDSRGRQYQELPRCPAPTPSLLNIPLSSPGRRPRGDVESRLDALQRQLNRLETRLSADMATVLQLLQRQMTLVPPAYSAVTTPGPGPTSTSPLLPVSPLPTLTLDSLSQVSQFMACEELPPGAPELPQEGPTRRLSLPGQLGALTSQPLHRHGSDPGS
row,Compound,"hERG current change (%, negative = inhibition) at 10uM [%]"
1,COc1ccc(N2CCN(CCC3Oc4cc([N+](=O)[O-])ccc4NC3=O)CC2)cc1 (stereo not drawn),-19.1
2,CC(C)Cc1nc2oc3c(NCc4cccnc4)ncnc3c2c2c1CCC2,-50.8
3,Cc1ccc(Sc2ccc([N+](=O)[O-])cc2[N+](=O)[O-])nc1,-19.1
4,O=[N+]([O-])c1ccc(Nc2nc(NCCO)nc(N3CCCC3)n2)cc1,-58.3
5,CCOC(=O)c1c(CSc2ccccc2)oc2ccc(O)cc12,3.91
6,O=C(Cn1c2ccccc2c2nc3n(c(=O)c21)CCS3)Nc1ccccc1C(F)(F)F,15.1
7,CCC(=O)N/N=C(\C)CC(=O)Nc1cccc([N+](=O)[O-])c1,9.57
8,CCc1ccc(NC(=O)NCC2CCN(c3ccc(OC)cc3)C2)cc1 (stereo not drawn),-6.79
9,CCCCN(C)CCCNC(=O)c1cn(C)c2ccc(S(=O)(=O)N(C)C3CCCCC3)cc2c1=O,-75
10,COCCn1c(CN2CCN(c3ccc(OC)cc3)CC2)nc2c1c(=O)n(C)c(=O)n2C,-9.23
11,CCCCC(O)(CCN1CCOCC1)c1ccc(Cl)cc1.Cl (stereo not drawn),-66.5
12,O=C(COC(=O)CNC(=O)c1ccccc1)NCCc1ccccc1,4.17
13,C/C(=N/NC(=O)c1cccs1)c1c(C)[nH]n(-c2nc3ccccc3s2)c1=O,7.38
14,COc1ccc(C(CCNCc2ccc(N(C)C)cc2)C(C)C)cc1 (stereo not drawn),-40.5
15,O=C(NCCCc1ccccc1)c1ccccc1O,-0.415
16,COc1ccc(OC)c(-n2c(=S)[nH]c3cc(C(=O)N4CCC(C(N)=O)CC4)ccc3c2=O)c1,-2.14
17,C=CCn1c(SCc2ccccc2)nnc1-c1cccnc1,-20.5
18,CCOC(=O)N1CCC(NC(=O)c2cc3c(-c4ccccc4F)nn(C)c3s2)CC1,13.5
19,COc1cccc(C2c3[nH]c4ccccc4c3C[C@H]3C(=O)N(CCCCCO)CC(=O)N23)c1 (stereo partly drawn),-64.9
20,Cl.O=[N+]([O-])c1ccc2ncnc(N3CCN(Cc4ccc5c(c4)OCO5)CC3)c2c1,-24.6

row,Compound,"hERG current change (%, negative = inhibition) at 10uM [%]"
1,O=C(O)/C=C/C(=O)NNC(=O)c1ccccc1Br,2.8
2,O=C1COc2ccc(C(=O)c3ccccc3C(=O)NCc3ccccc3)cc2N1,-5.41
3,O=C(NC1CCCC1)c1cc2c(=O)n3ccccc3nc2s1,-9.33
4,Cc1ccccc1C(=O)N=c1sccn1C,24.7
5,Cc1cccc(C(CC(=O)N2CCCCC2)c2ccccc2)c1O (stereo not drawn),-34.2
6,CCOC(=O)C1(CCCc2ccccc2)CCN(C(=O)C2CCCO2)CC1 (stereo not drawn),-25.7
7,COc1ccc(CNc2c(CO)cnc3c2cnn3C)cc1,-13
8,CC(=O)N(CC(=O)O)c1ccccc1C(=O)O,12
9,CCC1CCCCN1CCCNC(=O)c1cc2c(=O)oc3ccc(C)cc3c2s1 (stereo not drawn),-69.5
10,COc1ccc2c(c1O)-c1c(OC)c(OC)cc3c1[C@H](C2)N(C)CC3,-36.5
11,CN1CCN(C(=O)CN(C)S(=O)(=O)c2cc(Cl)ccc2Cl)CC1,4.23
12,CCOC(=O)C1(Cc2cccc(OC)c2)CCN(CC=C(C)C)CC1,-22
13,Cc1ccc(Nc2c(-c3ccccn3)nc3cccc(C)n23)cc1,10.1
14,Cc1cccc(NC(=O)COC(=O)Cc2cccc(C(F)(F)F)c2)c1C,22.8
15,N=c1c2c3c(sc2ncn1N)CCCC3,2.04
16,Cc1cc(OC(C)C(=O)N(Cc2ccco2)C2CCS(=O)(=O)C2)cc(C)c1Cl (stereo not drawn),-1.99
17,CCOC(=O)c1cnc(SC)nc1Oc1cccc(NS(=O)(=O)c2ccc(C)cc2)c1,-6.83
18,CCN(CC)CCn1c(C)nc2c(sc3nc4c(cc32)COC(C)(C)C4)c1=O,-22.3
19,CCN(CC)CCN(C(=O)c1ccc2ccccc2c1)c1nc2ccc(F)cc2s1.Cl,-12.7
20,O=C(Nc1ccc(S(=O)(=O)N2CCCCCC2)cc1)c1ccc(Br)o1,-14.5

row,Compound,"hERG current change (%, negative = inhibition) at 10uM [%]"
1,O=C(NCCC1=CCCCC1)c1cc(-c2ccncc2)nc2ccccc12,6.78
2,CCOc1ccc(NC(=O)c2ccccc2NC(=O)CN2CCN(C(C)=O)CC2)cc1,-3.2
3,O=C(NCCC(=O)N1CCN(c2ncccn2)CC1)c1ccccc1,11.6
4,CC(C)CCNC(=O)c1csc2c1CCCCC2,2.04
5,CN(C)S(=O)(=O)c1cccc(COC(=O)c2ccc(Cl)cc2O)c1,-7.36
6,CN(Cc1ccccc1)Cc1nc2c(c(=O)n(C)c(=O)n2C)n1Cc1ccc(F)cc1,-55.6
7,Cc1cc(Cl)c(C)c(S(=O)(=O)N2CCN(CC(=O)N3CCOCC3)CC2)c1Cl,-64.8
8,CC(=O)Nc1cccc(C(=O)OC(C)C(=O)NC(=O)NC2CCCCC2)c1 (stereo not drawn),3.89
9,COc1ccc(C(=O)N2CCCC2)cc1S(=O)(=O)N1CCOCC1,-1.7
10,O=C(Cc1csc(NC(=O)Nc2cccc(Cl)c2)n1)NCc1cccnc1,-53.8
11,O=C(CSc1nnc(-c2ccccc2)o1)NC1CCCCC1,-16.6
12,C#CCNC(=O)C1=C[C@@H](c2ccc(Br)cc2)C[C@@H](OCc2ccc(CO)cc2)O1,16.6
13,CC1=C(C(N)=O)C(c2ccccc2F)n2nc(CCCO)nc2N1 (stereo not drawn),20.3
14,O=C(Nc1ccc(Cl)cc1)N(CCCN1CCOCC1)Cc1cccs1,-70.7
15,COc1ccc(CCNc2c3ccccc3nc3ccccc23)cc1OC.Cl,-69.7
16,Cc1ccc(C2=C/C(=C\c3cccnc3)C(=O)O2)cc1,30.8
17,Cc1c(C)n2c(SCC(=O)NC3CCCCC3)nnc2[nH]c1=O,-8.13
18,Cc1nnc2ccc(N3CCN(c4cccc(C(F)(F)F)c4)CC3)nn12,-61.8
19,Cc1ccc2nc(-c3ccncc3)c(NC3CCCC3)n2c1,-54.2
20,CC(C)=C1C2CCC1C(C(=O)Nc1cc(C)cc(C)c1)C2C(=O)O (stereo not drawn),14
